Experimental data: publication PMC5540273 (PLoS ONE, 2017)

How the values were obtained:
TAK1 = tested on: T1, TAK1
T1 construct: gene MAP3K7
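Also: kd values determined as follow-up on hits from a single-replicate KINOMEscan panel screen.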

SMILES: CN1C(=O)C(Nc2cc(Cl)c(O)c(Cl)c2)=C(c2ccc(Cl)cc2)C1=O [SB-404321]
- Kd (SRPK3): > 10 µM

SMILES: CCn1c(-c2ccoc2)nc2cnccc21 [SB-733887]
- Kd (TAK1): > 10 µM

SMILES: Cc1nnc(-c2ccc3ncn(-c4ccc(S(C)=O)cc4)c3c2)o1 (centres unmarked)
- Kd (TAOK1): > 10 µM
- Kd (TAOK3): > 10 µM

SMILES: COc1ccc(-c2cc3c(C)nc(N)nc3n([C@H]3CC[C@H](O)CC3)c2=O)cn1
- Kd (TBK1): > 10 µM

SMILES: O=C(NCCNc1ccnc(Nc2ccc(F)cc2)n1)Nc1ccc2c(c1)OCO2 [GSK1379882]
- Kd (TESK1): > 10 µM

SMILES: Cc1cc(Nc2nc(-c3cccc(C)n3)nc3ccccc23)ccn1 [GW872411]
- Kd (TGFBR1): 270 nM

SMILES: COc1cc2ncn(-c3cc(OCc4ccncc4)c(C(N)=O)s3)c2cc1OC [GSK336313]
- Kd (TIE1): > 10 µM

SMILES: O=C1NC(=O)C(c2ccccc2)=C1Nc1cccc(O)c1 [SB-390534]
- Kd (TLK2): 2400 nM

SMILES: CCCC(=O)Nc1n[nH]c2ncc(-c3cccc4ccccc34)cc12 [SB-642057]
- Kd (TLK2): > 10000 nM

SMILES: COc1cc(OC)cc(-c2cc3cnc(N)nc3nc2NC(=O)NC(C)(C)C)c1
- Kd (TNK2): > 10 µM
